Results on 40 compounds are retold here after PubChem BioAssay (NCATS).

Results filed as inconclusive are left out. Activity calls are given as the source filed them. The call rests on the fitted dose curve; in most records, active means well fitted cell-killing curve with a large enough effect; inconclusive means small, poorly fitted or top-dose-only effect; inactive means no such curve, though single readings can be large or run the other way. Residues, ends and D or L forms follow the SMILES beside them. *: point of attachment. Cbz = O=C(OCc1ccccc1)*
Potency means the concentration at half of the fitted maximal effect.

This experiment in a line: qHTS of pediatric cancer cell lines to identify multiple opportunities for drug repurposing: Primary screen for A673 cells (AID 1347092). Further: nearly all actives have a fitted effect of over 45% in size. Conditions: A673 Ewing sarcoma viability, CellTiter-Glo ATP luminescence, 48 h; series mostly up to 46 µM. From the text:
Drug repurposing or repositioning has been offered as a strategy for drug development in oncology programs. This approach has special potential for childhood cancers and other rare or orphan diseases, where the expected return on new drug development has been a disincentive to pharmaceuticals. […] In this project we exploit the poly-pharmacology of drugs to discover new indications via phenotypic screening of a panel of 19 well-characterized cell lines derived from solid tumors seen in children and adolescents. The goal is to identify approved drugs with previously unrecognized anticancer properties that has the potential to reveal new mechanisms and biological processes involved in carcinogenesis or drug resistance. We employed a titration-based paradigm (quantitative high-throughput screening or qHTS), where all compounds were tested at multiple concentrations for their effect on cell viability. Concentration-response curves (CRCs) were derived directly from the primary screen, and both potency and efficacy values were used to identify compounds with robust bioactivity profiles. We screened the NIH Chemical Genomics Center (NCGC) Pharmaceutical Collection (NPC) and Mechanism Interrogation Plate (MIPE) small molecule collections of approved and investigational compounds against these cell lines; and measured metabolically active cells after 48 hours of compound treatment as a proxy for cell viability. […] Assay Submitter: Nathalia J. Martinez, National Center for Advancing Translational Sciences, National Institutes of Health, Rockville, MD, USA; email: natalia.martinez@nih.gov. Shen, M et al. Quantitative high-throughput phenotypic screening of pediatric cancer cell lines identifies multiple opportunities for drug repurposing. Oncotarget 2017 Dec 19;9(4):4758-4772. PMID 29435139.
The cells were obtained from University of North Carolina (UNC), Pediatric Preclinical Testing Program (PPT), and Coriell Institute (CI). qHTS cell viability assay: Cells were assayed in growth media at a density of 500-1,000 cells/well. Five microliters of cells were dispensed into 1,536-well, white, solid-bottom, TC-treated plates (Greiner Bio One) using a multidrop dispenser and incubated at 37 degrees C, 5% CO2, under a humidified atmosphere for 5 hours. Twenty-three nanoliters of compounds and controls (neutral control DMSO or positive control bortezomib at final concentration of 2.3 uM) were subsequently transferred by Kalypsys pintool. For primary screens, the MIPE collection was tested at 11-point dilutions (final concentrations range from 0.78 nM to 46 µM) and the NPC collection at 8-point dilutions (final concentrations range from 0.59 nM to 46 µM). Compounds tested in follow-up screens were assayed at 11-point dilutions. Cells were incubated for 48 hours, followed by addition of 3 uL of CellTiter-Glo (Promega). After a 15min incubation at room temperature, samples were analyzed for luminescence intensity using a ViewLux High-throughput CCD imager equipped with clear filters.
In the case of `Cc1cn([C@@H]2O[C@H](CO)[C@@H](O)[C@H]2F)c(=O)[nH]c1=O`, the Potency result is “inactive”. Under `CC1(C)CC(O)CC(C)(C)N1[O]` stands “inactive”. For the compound `CC(C)N(CC[C@H](c1ccccc1)c1cc(CO)ccc1O)C(C)C`, the Potency result was “inactive”. Turning to `C[C@H](NCc1ccc2c(c1)nc(NC(=O)c1ccc(-c3cn[nH]c3)s1)n2CCc1ccccc1)C(C)(C)C`, the Potency was 0.743 µM (active). Under `CCc1c(O)cc(O)c(C(=O)c2ccc(OCCN3CCOCC3)c(OC)c2)c1CC(=O)N(CCOC)CCOC` stands 0.935 µM (active).

In the case of `CO[C@@H]1[C@@H](O)[C@H](O)[C@@H](n2c3c(Cl)cccc3c3c4c(c5c6cccc(Cl)c6[nH]c5c32)C(=O)NC4=O)O[C@@H]1CO`, the Potency is 0.235 µM (active). Under `CCC(C=C[C@@H]1OC(=O)C=C[C@H]1C)=C[C@H](C)CC=CC(C)=C[C@@H](C)C(=O)[C@@H](C)[C@H](O)[C@@H](C)CC(C)=CC(=O)O` stands 0.0247 µM (active). `C[C@H]1C[C@H]2[C@@H]3CCC4=CC(=O)C=C[C@]4(C)[C@@H]3C(=O)C[C@]2(C)[C@@]1(O)C(=O)CO`: the Potency entry was “inactive”. Under `Oc1ccc(-c2ccc(-c3cc(Nc4cccc(CNC5CC5)c4)n[nH]3)cc2)c(O)c1` stands 0.935 µM (active).

With `CC(C)C[C@@H](C=O)NC(=O)[C@H](CC(C)C)NC(=O)[C@H](CC(C)C)NC(=O)OCc1ccccc1` (Cbz-Leu-Leu-Leu-aldehyde), the Potency was 0.235 µM (active). As to `C[C@@H](NCc1cc2ccccc2[nH]1)c1cccc2ccccc12`, the Potency entry was “inactive”.

Take `C[C@H]1O[C@H](O[C@H]2[C@H](O)[C@@H](O)[C@@H](O[C@H]3[C@H](O)[C@@H](O)C(O)O[C@H]3CO)O[C@H]2CO)[C@H](O)[C@@H](O)[C@H]1N[C@H]1C=C(CO)[C@@H](O)[C@H](O)[C@@H]1O` (stereo not given in full): the Potency was 0.187 µM (active). As to `O=C1NC(O)CCN1[C@@H]1O[C@H](CO)[C@H](O)[C@H]1O` (stereo not given in full), the Potency entry is “inactive”. Consider `NC(=O)c1ncn([C@@H]2O[C@H](CO)[C@@H](O)[C@@H]2O)c1O`, for which the Potency entry is “inactive”. For `O=C(O)CCCCCC(=O)NN=C1CCCC1`, the Potency result is “inactive”. `NC1=N[C@H]2[C@H](CS[C@H]2CCCCC(=O)O)N1`: the Potency result was “inactive”. As for `CCc1nc(-c2cccc(C)c2)c(-c2ccnc(NC(=O)c3ccccc3)c2)s1`, the Potency was 23.5 µM (active). Under `CC(C)N1[N]C(=C2C=c3cc(O)ccc3=N2)c2c(N)ncnc21` stands 1.48 µM (active); under `Nc1nc2c(c(=O)[nH]1)N(C=O)[C@H](CNc1ccc(C(=O)N[C@@H](CCC(=O)O)C(=O)O)cc1)CN2`, 7.43 µM (active). Under `CC(=O)N1CCN(c2ccc(OCc3nn(C)c(C)c3-c3cccc4c(CCCOc5cccc6ccccc56)c(C(=O)O)n(Cc5cccnc5)c34)cc2)CC1` stands 0.0743 µM (active); under `Nc1ccn(C[C@@H](CO)OCP(=O)(O)O)c(=O)n1`, “inactive”; under `CC(=O)[C@]1(O)Cc2c(O)c3c(c(O)c2[C@@H](O[C@H]2C[C@H](N)[C@@H](O)[C@H](C)O2)C1)C(=O)c1ccccc1C3=O`, 0.148 µM (active). For `O=C(NC1CC1)c1cccc(-c2ccc3c(NC(=O)C4CC4)n[nH]c3c2)c1`, the Potency was 0.372 µM (active). In the case of `COc1ccc2c(c1OC)C(=O)OC2[C@H]1c2c(cc3c(c2OC)OCO3)CCN1C` (stereo not given in full), the Potency is 0.0743 µM (active). Regarding `O=C(C=CC=Cc1ccc2c(c1)OCO2)N1CCCCC1`, the Potency result was “inactive”. With `C=C[C@@H]1CN2CCC1C[C@H]2[C@H](O)c1ccnc2ccc(OC)cc12` (stereo not given in full), the Potency entry was “inactive”. Under `O=C(CN1C(=O)C2(CCCC2)NC[C@H]1c1cc(F)cc(F)c1)Nc1ccc2c(c1)C[C@@]1(C2)C(=O)Nc2ncccc21` stands “inactive”.

Take `CC(=O)O[C@H]1C[C@@H]2CC[C@H]3[C@H]4C[C@H]([N+]5(C)CCCCC5)[C@@H](OC(C)=O)[C@@]4(C)CC[C@@H]3[C@@]2(C)C[C@H]1[N+]1(C)CCCCC1`: the Potency result is “inactive”. Under `Cc1ccc(O)c(C(CCN(C(C)C)C(C)C)c2ccccc2)c1` (stereo not given) stands “inactive”; under `Nc1ncn([C@@H]2O[C@H](CO)[C@@H](O)[C@@H]2O)c(=O)n1`, 4.69 µM (active); under `C[C@H](CCC(=O)O)[C@H]1CCC2C3C[C@H](O)[C@@H]4C[C@H](O)CC[C@]4(C)C3CC[C@@]21C` (stereo not given in full), “inactive”. On to `Oc1ccc([C@@H]2Oc3ccc(O)cc3[C@@H]3CCC[C@@H]32)cc1`, for which the Potency was 9.35 µM (active).

As for `CS[C@H]1SC[C@@H]2C(=O)N(C)[C@H](C(C)C)C(=O)OC[C@H](NC(=O)c3cnc4ccccc4n3)C(=O)N[C@H](C)C(=O)N(C)[C@@H]1C(=O)N(C)[C@H](C(C)C)C(=O)OC[C@H](NC(=O)c1cnc3ccccc3n1)C(=O)N[C@H](C)C(=O)N2C`, the Potency is 0.0023 µM (active). Regarding `CCC[C@H]1C[C@H](C(=O)N[C@@H]([C@@H]2O[C@@H](SC)[C@@H](O)[C@@H](O)[C@@H]2O)[C@H](C)Cl)N(C)C1`, the Potency result was “inactive”. Under `N#Cc1c(NC(=O)c2cccc3ccccc23)sc2c1CCCC2` stands 0.235 µM (active). Under `O=C(Nc1cccc(Nc2ncc(Br)c(NCCc3cnc[nH]3)n2)c1)N1CCCC1` stands 11.8 µM (active); under `Nc1cccc2c1C(=O)N(C1CCC(=O)NC1=O)C2=O` (stereo not given), “inactive”. Under `CC(C)c1cnn2c(NCc3ccccc3)cc(NCCCCCCN)nc12` stands 5.9 µM (active); under `COc1cc(C=CC(=O)CC(=O)C=Cc2ccc(O)c(OC)c2)ccc1O`, 6.79 µM (active); under `CN(C)c1ccc2cc(C(=O)N[C@@H](CCCN=C(N)CCl)C(=O)NCc3ccccc3)ccc2c1`, 0.469 µM (active).
